Data reported in PubChem BioAssay (NCATS).
Results filed as inconclusive are left out. Some compounds were tested as several samples or in several runs, with calls that do not always agree. Calls of active or inactive are those of the source. The call rests on the fitted dose curve; in most records, active means well fitted inhibition curve with a large enough effect; inconclusive means small, poorly fitted or top-dose-only effect; inactive means flat fitted curve, though single readings scatter.
Potency means the concentration at half of the fitted maximal effect.

Assay: qHTS for Inhibitors of Plasmodium falciparum (HB3) proliferation (AID 504318); further: nearly all actives have a fitted effect of over 60% in size;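 on activity change, negative = inhibition: 0% = DMSO vehicle and -100% = artemisinin control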
Details: P. falciparum HB3 in erythrocytes, SYBR Green DNA, 72 h; series mostly up to 7.21 µM; activity change, negative = inhibition: at the top concentration
Excerpt: Plasmodium falciparum is a virulent malarial parasite that kills 1-2 million people worldwide each year. Malaria not only inflicts tremendous suffering and morbidity on the human population, but has dramatically influenced the course of civilization with profound sociological and economic implications (Shah, S. 2010). Transmitted by mosquitoes, the sporozoite form of the parasite enters the blood stream to infect hepatocytes, where they become merozoites that infect red blood cells (erythrocytes). Within erythrocytes, merozoites begin a […] cycle of growth and division, after which the parasite is released to infect new red blood cells. Gametocytes, which form within erythrocytes as well, circulate in the bloodstream and are ingested by the mosquito, thereby completing the life cycle (see CDC website). To profile malarial lines for differential chemical responses and to identify inhibitors of malarial growth, an assay that measures P. falciparum growth and replication within erythrocytes was employed. This assay uses a DNA binding fluorescent dye (SYBR Green) to detect parasite DNA following cell lysis. Because mature erythrocytes lack DNA, only Plasmodium-derived DNA is detected. The P. falciparum line cp250, derived from a malarial isolate from Cambodia, (Mu, J., et al. 2010) was added to the panel of lines, Dd2, HB3, 7G8 and GB4 in this study. Laboratory of Assay Development and Screening Technology [ADST] and NIH Chemical Genomics Center [NCGC] Boston University, Chemistry Department, Center for Chemical Methodology and Library Development [CMLD-BU] NIH National Institute of Allergy and Infectious Diseases [NIAID]
ADST Assay Protocol Summary: The 1536-well SYBR Green viability assay was based on the method of Bennett et al (2004) and described previously in 1536-well format (Yuan J., et al. 2009). For screening 3 ul culture medium was dispensed into 1536 well black clear bottom plates (Aurora Biotechnologies) using a Multidrop Combi (Thermo Fisher Scientific Inc.), 23 nL compounds in DMSO were added by a pin transfer (Cleveland, P.H. and Koutz, P.J, 2005) using a pin tool-based delivery system (Kalypsys), and 5 ul of erythrocytes infected with P. falciparum one of five lines (cp250, Dd2, HB3, 7G8 or GB4, 0.3% parasitemia, 2.5% hematocrit final concentration) were added. The plates were incubated at 37C in a humidified incubator in 5% CO2 for 72 h, and 2 ul lysis buffer (20 mM Tris HCl, 10 mM EDTA, 0.16% saponin, 1.6% triton X, 10X SYBR Green I (supplied as 10,000X final concentration by Invitrogen) was added to each well. The plates were mixed for 25 sec with gentle shaking and incubated overnight at room temperature in the dark. The following morning, fluorescence intensity at 485(14) nm excitation and 535(25) nm emission wavelengths was measured on an EnVision (Perkin Elmer) plate reader. Plate reads were normalized relative to the control inhibitor (0.29 uM artemisinin) and vehicle (DMSO) wells present on each plate and then corrected by an algorithm using vehicle-only control plates at the beginning and end of the compound plate stack. References Shah, S. (2010). The Fever: how malaria has ruled humankind for 500,000 years. New York, Sarah Crichton Books. CDC web site, http://www.cdc.gov/malaria/about/biology/index.html Mu, J., Myers, R.A., Jiang, H., Liu, S., Ricklefs, S., Waisberg, M., Chotivanich, K., Wilairatana, P., Krudsood, S., White, N.J., et Plasmodium falciparum genome-wide scans for positive selection, recombination hot spots and resistance to antimalarial drugs Nature Genetics 2010, 42, pp 268-271 Bennett TN, Paguio, M., Gligorijevic, B., Seudieu, C., Kosar, A. D., Davidson, E., and Roepe, P. D. Novel, rapid, and inexpensive cell-based quantification of antimalarial drug efficacy Antimicrobial Agents Chemother. 2004, 48(5): pp 1807-10 Yuan J, Johnson RL, Huang RL, Wichterman J, Jiang HY, Hayton K, Fidock DA, Wellems TE, Inglese J, Austin CP, Su XZ. […]
For CC(=O)OC[C@H]1O[C@H](CCON=C(C)CCC(=O)OC[C@H]2O[C@H](C#Cc3ccccc3)C=C[C@H]2Oc2ccc(C)cc2)C=C[C@H]1OC(C)=O, the “activity change, negative = inhibition” value was -4.99% (inactive). For FC(F)(F)c1cc(NC(=S)NC(c2ccccc2)c2ccccc2)cc(C(F)(F)F)c1, the Potency was 757 nM (active) and inactive. For CC(=O)OC[C@H]1O[C@H](CC=NOC[C@@H](O)[C@H]2O[C@@H]3OC(C)(C)O[C@H]3[C@@H]2O)C=C[C@H]1OC(C)=O, the “activity change, negative = inhibition” value was 6.44% (inactive). For CCOC(=O)C(C)=NNC(C)=O, the “activity change, negative = inhibition” value was 16.6% (inactive). For CCN1C(=O)N[C@@H](CCc2ccccc2)[C@@H](C(=O)OC)[C@H]1C, the Potency was “inactive”. With CCN1C(=S)NC(c2ccccc2)C(C(=O)OC)=C1C (stereo not given) the “activity change, negative = inhibition” value was 6.47% (inactive). For C=CCN1c2ccccc2[C@]23CCC(=O)N(CC(=O)OC)C2=NC(C(=O)OC)=C(C(=O)OC)[C@H]13, the “activity change, negative = inhibition” value was 8.98% (inactive). With COc1ccc(COC(=O)NN=C2C[C@@H](O)[C@@H](O)[C@@H]3[C@H]4C(=O)N(c5cccc(Oc6ccccc6)c5)C(=O)[C@@H]4CC[C@H]23)cc1 the “activity change, negative = inhibition” value was -0.933% (inactive). With CC=CC1=CC2=CC(=O)C(C)(OC(=O)c3c(C)cc(O)cc3O)C(=O)C2=CO1 (stereo not given) the “activity change, negative = inhibition” value was 8.96% (inactive). With CC(C)OC(=O)[C@@H]1CC[C@H](C)[C@@H](CCC[C@@H]2CC=C[C@H](CC#N)O2)O1 the “activity change, negative = inhibition” value was 2.27% (inactive). In the case of COC(=O)C1=C[C@H]([C@@H](C)[C@H](OC)c2ccccc2Br)[C@H]2c3ccccc3O[C@@H]12, the “activity change, negative = inhibition” value was -7.5% (inactive). In the case of CCN1C(=O)[C@@H]2[C@H]3[C@H](O)[C@H](O)CC(=NO[C@H](C)c4cn([C@H](CO)Cc5ccccc5)nn4)[C@@H]3CC[C@H]2C1=O, the “activity change, negative = inhibition” value was -0.652% (inactive). With COCCN1C(=O)N[C@@H](c2cccc(C(F)(F)F)c2)[C@H](C(C)=O)[C@H]1C the Potency was “inactive”. In the case of CC1(OC(=O)C2CCCC2)C(=O)C=C2C=C(c3ccsc3)N(C3CC3)C=C2C1=O (stereo not given), the Potency was “inactive”. With CC(C)(C)c1nc(-c2ccccc2)oc1Nc1ccc2ccccc2c1 the Potency was 2.94 µM (active). With C=COCCN1C=C(C(=O)OCC)C(c2ccccc2)NC1=O (stereo not given) the “activity change, negative = inhibition” value was -9.93% (inactive). For C=CC[C@@](C(C)=O)(C(=O)OC)[C@@H](NC(=O)OC)c1ccccc1, the “activity change, negative = inhibition” value was -7.01% (inactive). In the case of CC(C)=CCCC(C)=CCON=C1C[C@@H](O)[C@@H](O)[C@@H]2[C@H]3C(=O)N(c4ccc(F)cc4F)C(=O)[C@@H]3CC[C@H]12, the “activity change, negative = inhibition” value was 2.22% (inactive). In the case of COC(=O)CCCC1=CC2=CC(=O)C(C)(OC(=O)c3cccs3)C(=O)C2=CN1CC(C)C (stereo not given), the Potency was “inactive”. For Cc1cc2c(nc1C)CCCN2CC(O)CN1CCCc2nc(-c3ccc(Br)cc3)ccc21 (stereo not given), the Potency was “inactive”. In the case of COC(=O)C[C@H]1c2ccccc2C2=C(C[C@@H](C)[C@H]3C(=O)NC(=O)[C@@H]23)N1C(=O)OC, the Potency was “inactive”. For COC(=O)NCC=Cc1nc(CCCO)co1, the “activity change, negative = inhibition” value was -3.61% (inactive). In the case of CCOC(=O)[C@@]1([C@@H](NC(=O)OC)c2cccc(C)c2)CCCC1=O, the “activity change, negative = inhibition” value was 17.8% (inactive). For COCCN1C(=O)NC(CCc2ccccc2)C(C(C)=O)=C1C (stereo not given), the “activity change, negative = inhibition” value was -7.94% (inactive). In the case of C#C[C@@H]1C=C[C@H](Oc2ccc(OC)cc2)[C@H](CO)O1, the “activity change, negative = inhibition” value was 9.21% (inactive). In the case of COC(=O)C1=C(C)N(Cc2ccccc2)C(=NCc2cc(OC)c(OC)c(OC)c2)NC1CCc1ccccc1 (stereo not given), the Potency was 2.94 µM (active). With C[C@H]1C[C@@H](C)O[C@@]2(C1)C(=O)N(Cc1ccc(F)cc1)c1ccccc12 the “activity change, negative = inhibition” value was -14.7% (inactive). For COc1cc2c(cc1OC)C1OC(c3ccsc3)(C2)Oc2cc(C)oc(=O)c21 (stereo not given), the “activity change, negative = inhibition” value was -7.68% (inactive). For CC(=O)OC[C@H]1O[C@@H](ON=C2C[C@@H](O)[C@@H](O)[C@@H]3[C@H]4C(=O)N(Cc5ccccc5)C(=O)[C@@H]4CC[C@@H]23)[C@H](OC(C)=O)[C@@H](OC(C)=O)[C@H]1OC(C)=O, the “activity change, negative = inhibition” value was -1.58% (inactive). In the case of CC1(OC(=O)C2CCCC2)C(=O)C=C2C=C3CCCCN3C=C2C1=O (stereo not given), the Potency was “inactive”. For CCCCC1=CC2=C(c3ccco3)C(=O)C(C)(OC(=O)c3ccc(OC)cc3)C(=O)C2=CN1Cc1ccco1 (stereo not given), the Potency was “inactive”. With COc1ccc2c(c1)O[C@@H](c1cccc(C(F)(F)F)c1)[C@H](OC(=O)Nc1ccc(OC(F)F)cc1)C2=O the “activity change, negative = inhibition” value was -9.84% (inactive). For CC(=O)OC[C@H]1O[C@H](c2cc(C)cc(C)c2)C=C[C@H]1OC(C)=O, the “activity change, negative = inhibition” value was 2.38% (inactive). In the case of C(#C[C@@H]1C=C[C@H]2OC(c3ccccc3)OC[C@H]2O1)c1ccccc1 (stereo not given in full), the “activity change, negative = inhibition” value was -2.52% (inactive). In the case of COCCN1C(=O)N[C@@H](CCc2ccccc2)[C@H](C(=O)OC)[C@H]1C, the Potency was “inactive”. In the case of Cc1cc(O)cc(O)c1C(=O)OC1(C)C(=O)C=C2C=C(C=CCO)OC=C2C1=O (stereo not given), the “activity change, negative = inhibition” value was 6.24% (inactive). In the case of CC=C[C@@H]1Oc2ccc(OC)cc2N2C(=O)[C@H](C)[C@@H](OCOC)[C@H]12, the “activity change, negative = inhibition” value was -2.82% (inactive). In the case of C[C@@H]1CC[C@H]2C(=O)N3[C@@H](CC[C@@H](C)[C@@H]3c3ccc(-c4ccco4)cc3)C(=O)N2[C@@H]1c1ccc(-c2ccco2)cc1, the “activity change, negative = inhibition” value was -1.1% (inactive). In the case of CCCCS(=O)(=O)N1CCc2nc(-c3ccccc3)c3c(c2C1)CO[C@@H](C)C3, the “activity change, negative = inhibition” value was -5.39% (inactive). In the case of COc1cc2c(c(OC)c1OC)CC(C)=C(C)CC2NC(=O)C(F)(F)F (stereo not given), the “activity change, negative = inhibition” value was -6.08% (inactive).
